# Source: PubChem BioAssay
# The list is not random: actives were taken first. Their share in the collection is about 7.5%.
# SMN2 splice enh – SMN2 splice variant enhancement. 2.8% of 210,000 active. Potency, µM (top dose mostly 46.1 µM), inactives show at the highest dose activity change, positive = activation, most hits filed as activators. HEK293 SMN2-luciferase splicing reporter, luminescence, 30-36 h; note: % of control where 0% means no effect; nearly all actives have a fitted effect of over 55% in size
#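 HEK293 cells carry an SMN2 minigene-luciferase reporter in which exon 7 inclusion puts luciferase in frame. Cells were seeded at 2000 cells/well, attached for 10-12 hours, then exposed to compounds for 30-36 hours at 37C before ONE-Glo luminescence.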
# ELG1 genotox – induces genotoxicity in HEK293T cells with luciferase-tagged ELG1; AID 504466; HEK293T ELG1-luciferase reporter, luminescence, 16 h; 1.3% of 330,000 active; Potency, µM (highest dose often 46 µM), inactives show top-dose activity change, positive = activation, usual class: activators; note: % of control where 0% means no effect; nearly all actives have a fitted effect of over 60% in size
#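 ELG1-luciferase HEK293T cells, 2,000/well; compound pinned in; 16 hr, 37 °C, 5% CO2; ONE-Glo, 30 min RT; luminescence on CCD imager.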
# NPC1 prom act – NPC1 promoter activation; 2.4% of 320,000 active; Potency, µM (titrated, usually from 9.22 µM), for the others: at the top dose activation, hits mostly activators; AID 485313; Huh7 NPC1 promoter luciferase reporter, 24 h; note: % of control where 0% means no effect; nearly all actives have a fitted effect of over 60% in size
#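 Stable NPC1-promoter luciferase Huh7 line; cpd (DMSO) 24 h, 37 °C, 5% CO2; Amplite luciferase reagent 10 min RT; luminescence readout. qHTS format.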
# FLuc modulator – firefly luciferase modulation, counter-screen for miR-21 project. P08659. purified FLuc, Km substrates, luminescence inhibition. Potency, µM (top dose mostly 57.5 µM), inactives show at the top dose activity change, negative = inhibition, actives largely listed as inhibitors. 6.9% of 360,000 active;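 note: plate controls were vehicle for no effect and reference inhibitor for full effect; nearly all actives have a fitted effect of over 55% in size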
# Target sequence (P08659 whole entry, looked up): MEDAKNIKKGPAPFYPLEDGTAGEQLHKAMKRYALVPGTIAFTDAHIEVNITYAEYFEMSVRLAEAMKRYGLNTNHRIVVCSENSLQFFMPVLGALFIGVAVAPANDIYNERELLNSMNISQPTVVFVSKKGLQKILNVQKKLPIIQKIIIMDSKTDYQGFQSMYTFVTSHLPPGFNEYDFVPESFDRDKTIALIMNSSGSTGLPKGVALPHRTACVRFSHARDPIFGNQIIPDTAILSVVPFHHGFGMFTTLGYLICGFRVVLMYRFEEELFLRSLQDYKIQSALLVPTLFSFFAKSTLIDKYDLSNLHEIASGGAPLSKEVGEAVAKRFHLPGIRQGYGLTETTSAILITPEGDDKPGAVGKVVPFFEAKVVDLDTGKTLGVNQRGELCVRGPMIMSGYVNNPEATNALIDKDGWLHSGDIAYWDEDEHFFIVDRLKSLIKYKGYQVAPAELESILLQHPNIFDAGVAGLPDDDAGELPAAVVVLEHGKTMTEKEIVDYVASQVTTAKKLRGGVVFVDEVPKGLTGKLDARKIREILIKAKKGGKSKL
#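 Purified P. pyralis luciferase (10nM final) with 10uM D-luciferin and 10uM ATP (Km levels) in 50mM Tris acetate pH 7.5, 10mM Mg acetate, 0.01% Tween-20, 0.05% BSA; qHTS 6-point titration, ~60 µM downward; luminescence read.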
# Rab9 prom act – activates the Rab9 promoter | 2.8% of 320,000 active | Huh7 Rab9 promoter-luciferase reporter, luminescence, 24 h | Potency, µM (top dose mostly 9.22 µM), without a hit: at the top dose activation, negative = inhibition, usual class: activators; note: % of control where 0% means no effect; nearly all actives have a fitted effect of over 60% in size
#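 Luminescence read-out: Huh7 cells stably expressing Rab9-luciferase, treated 24 h with compound at 37 °C, then lysed with luciferase reagent for 10 min at ambient before reading.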
# An asterisk follows results filed as active; ? = inconclusive; . = no result shown; [ ] = another dose, or the depositor's remark. Calls come from the whole dose curve; as a rule, active = well fitted curve in the direction sought with a large enough effect; inconclusive = small, poorly fitted or top-dose-only effect, or another doubt; inactive = no such curve, though single readings can be large; an effect the other way counts as inactive or inconclusive. Potency is the fitted concentration of half-maximal effect.
SMILES,SMN2 splice enh,ELG1 genotox,NPC1 prom act,FLuc modulator,Rab9 prom act
C=C1C[C@H](O[C@@H]2O[C@H](CO)[C@@H](O)[C@H](O)[C@H]2O)[C@@H]2[C@H](OC(=O)[C@H]2C)[C@H]2[C@H](C)[C@H](O)C[C@@H]12,.,-0.4%,.,.,.
Cc1ccccc1-c1nnc(NC(=O)c2cc3ccccc3oc2=O)s1,-40.6%,5.1%,1.6%,-0.7%,1.4%
CC1=CN2C(=N)/C(=C/c3ccc([N+](=O)[O-])o3)C(=O)N=C2S1,-38.6%,-14.2%,-29.6%,13.5µM*,-54.1%
O=S(=O)(N/N=C\c1ccc(-c2ccccc2Cl)o1)c1ccccc1,-52.8%,-1.8%,2.0%,-7.3%,-3.0%
COc1ccc(Cc2nc(-c3ccccn3)no2)cc1,?,18.3%,3.55µM*,?,?
N#C/C(=C(/O)CCl)c1nc(-c2ccccc2)cs1,.,14.0%,2.1%,?,17.0%
NS(=O)(=O)c1ccc(NC(=O)c2ccc3c(c2)OCO3)cc1,.,3.8%,14.9%,-17.6%,12.2%
O=C(O)CSc1nc2sc3c(c2c(=O)n1Cc1ccccc1)CCCCC3,.,?,23.8%,?,22.4%
COc1cccc(/C=N/NC(=O)c2nnn(-c3nonc3N)c2-c2cccs2)c1,.,-5.4%,8.1%,?,1.0%
COc1ccc(CNC(=O)COC(=O)CCCOc2ccc(Cl)cc2Cl)cc1OC,1.7%,-2.4%,1.0%,16.9µM*,-2.5%
Cc1ccc(S(=O)(=O)N2CCCC2)cc1C(=O)NCCN1CCOCC1,.,?,17.7%,?,19.8%
CSCc1c(C(=O)Nc2ccc(N3CCOCC3)cc2)oc2ccccc12,-19.6%,5.4%,7.3%,0.5%,-0.2%
Cc1ccccc1/C=N/N1CCN(c2ccccc2)CC1,?,16.6%,21.1%,16.9µM*,16.7%
O=C(CSc1nnc(NC(=O)c2ccco2)s1)Nc1ccccc1,?,14.6%,13.5%,21.3µM*,1.1%
O=C(Nc1ccc(S(=O)(=O)Nc2cnc3ccccc3n2)cc1)c1ccccc1Br,.,-0.3%,1.4%,4.4%,-9.1%
O=C(NCc1ccc(F)cc1)C(=O)Nc1ccc2nc3n(c(=O)c2c1)CCCCC3,-6.0%,.,.,4.0%,.
Cc1nc(-c2coc3cc(O)c(C)cc3c2=O)cs1,25.1µM*,?,?,0.953µM*,?
CCOC(=O)C(=NC1CCS(=O)(=O)C1)NNc1ccccc1Cl (stereo unspecified),.,2.5%,1.5%,16.9µM*,1.0%
Cc1ccc(C(=O)Nc2nnc(C)s2)cc1,14.1µM*,-2.4%,3.55µM*,12µM*,3.16µM*
COc1ccc(N(CC(=O)O)N=O)cc1,-3.1%[9.22 µM],.,.,.,.
O=C(Nc1ccc(N2CCCCC2)cc1)c1ccc(F)cc1,3.55µM*,1.64µM*,0.891µM*,1.2µM*,0.447µM*
COc1cc(OC)c2c(=O)cc(-c3ccccc3)oc2c1,.,23.1µM*,?,5.36µM*,?
O=C(Nc1ccc([N+](=O)[O-])cc1)c1ccccc1F,15.8µM*,22.5%,?,?,2.82µM*
CCc1c(C)nc2ncnn2c1NCCc1ccc(Cl)cc1,.,-5.6%,-28.7%,1.1%,-42.0%
CCC(=O)N/C(=N\OCc1ccc(F)cc1)c1nonc1NC(=O)CC,-10.2%,-0.3%,0.3%,-0.9%,-4.4%
SMILES,SMN2 splice enh,ELG1 genotox,NPC1 prom act,FLuc modulator,Rab9 prom act
CN1CCN(C(=O)c2ccc(CNS(=O)(=O)c3cccc(Cl)c3)cc2)CC1,.,0.1%,-0.2%,-0.6%,2.6%
CC(C)(C)c1ccc(C(=O)Nc2ccc(S(=O)(=O)Nc3cnc4ccccc4n3)cc2)cc1,.,3.4%,1.1%,13.5µM*,-0.1%[1.84 µM]
O=C(CN1CCN(C(=O)c2ccc(-c3nc4ccccc4s3)o2)CC1)Nc1ccccc1Cl,.,-7.0%,17.4%,?,14.0%
O=C(NCCS(=O)(=O)NCCc1ccccc1)c1ccc2c(c1)OCO2,.,2.06µM*,4.47µM*,12µM*,3.16µM*
Cc1cccc2nc(CSc3nc4ccccc4o3)cn12,-1.6%,12.8%,0.8%,15.1µM*,19.8%
COc1ccc2[nH]c(=O)c(CN(Cc3cccnc3)C(=O)Nc3ccccc3)cc2c1,-19.0%,-12.5%,-3.4%,-11.7%,-6.7%
CCCCSc1ccc2nc(-c3ccc(C#N)cc3)cn2c1,?,4.1%,?,4.78µM*,?
O=C(O)c1ccc(S(=O)(=O)N[C@@H](Cc2ccc(O)cc2)C(=O)O)cc1,.,.,-0.7%,-4.1%,1.5%
O=C(Nc1cccc(-c2nc3cccnc3s2)c1)c1ccco1,-0.8%,1.4%,16.1%,10.7µM*,8.3%
Cc1nn(C)cc1S(=O)(=O)Nc1ccc2c(c1)OCCO2,-22.6%,?,-3.9%,?,-1.1%
